# Where “and” joins values, the source holds several entries; their conditions need not be identical. Identical values can stand only once. The panel holds about 83,000 compounds, 20% with a hit somewhere; the sample as a whole holds those more often.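 Negative percent growth values reflect cell death: -40 means 40% of the cells present at the start died, and -100 means all died.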 A number with no mark means an inactive call. Calls of active or inactive are those of the source. How the source made its calls: active means growth percent below 10; inactive means the rest.
# Experiments:
# Assay in all cases: NCI-60 one-dose screen, 48 h (100 = growth as untreated, 0 = no growth, -100 = all killed)
# Conditions in all cases: 10 µM
# [1] = test system: NCI-H23 lung
# [2] = test system: NCI-H226 lung
# [3] = test system: NCI-H322M lung
# [4] = test system: HOP-62 NSCLC
# [5] = test system: NCI-H460 lung
# [6] = test system: HOP-92 NSCLC
# [7] = test system: NCI-H522 lung
# [8] = test system: A549/ATCC NSCLC
# [9] = test system: 786-0 renal
# [10] = test system: DU-145 prostate
# [11] = test system: K-562 leukemia
# [12] = test system: MALME-3M melanoma
# [13] = test system: MDA-MB-231 breast
# [14] = test system: RXF 393 renal
# [15] = test system: SF-268 CNS
# [16] = test system: SF-295 CNS
# [17] = test system: SF-539 CNS
# [18] = test system: UACC-257 melanoma
# [19] = test system: M14 melanoma
# [20] = test system: COLO 205 colon
Compound,growth [1],growth [2],growth [3],growth [4],growth [5],growth [6],growth [7],growth [8],growth [9],growth [10],growth [11],growth [12],growth [13],growth [14],growth [15],growth [16],growth [17],growth [18],growth [19],growth [20]
O=C(CCl)Nc1ccc(Cl)cc1,28.4%,50.7%,78.3%,75.1%,99.8%,57.8%,-96.3% (active),85.1%,44.7%,76.1%,19.4%,28%,46.7%,35.2%,41.9%,68.8%,105%,69.9%,47.1%,
CC(C)c1cc([N+](=O)[O-])cc([N+](=O)[O-])c1O,102%,102%,112%,98.5%,105%,75.1%,103%,103%,101%,110%,119%,137%,99.7%,102%,102%,99%,101%,115%,99.7%,105%
CC[C@@]1(O)C[C@H](OC2CC(N(C)C)C(O)C(C)O2)c2c(cc3c(c2O)C(=O)c2c(O)ccc(O)c2C3=O)[C@H]1C(=O)OC (some centres not stated),-79.6% (active),-62.3% (active),-78.6% (active),-69.6% (active),-64% (active),-68.9% (active),-70.1% (active),-84.8% (active),-97.5% (active),-77.8% (active),-73.7% (active),-87.4% (active),-70.9% (active),-66.3% (active),-61% (active),-81.5% (active),-88.5% (active),-67.7% (active),-93.1% (active),-80.1% (active)
CCOP(=O)(OCC)/C(C#N)=C/c1ccc(Br)cc1,92.9%,96.2%,105%,89.7%,104%,69.6%,89.7%,102%,104%,107%,,107%,106%,,95.2%,106%,95.9%,93.7%,98.4%,
COc1ccc2c(ccc3oc([N+](=O)[O-])cc32)c1,-9.56% (active),-4.88% (active),-10.7% (active),-4.6% (active),-3.44% (active),10.8%,-52% (active),0.82% (active),-2.34% (active),0.495% (active),0.428% (active),-55% (active),-20.3% (active),-64.3% (active),-6.08% (active),-0.437% (active),-18.7% (active),-56.9% (active),-40.2% (active),-76.3% (active)
ClCc1ccc2ccccc2n1,85.2%,78.2%,100%,59.4%,110%,79.8%,95.4%,102%,103%,102%,72.3%,97.6%,102%,95.5%,80.5%,87.3%,106%,104%,84.7%,128%
O=C1C=Cc2ccccc2C1=O,73.5%,100%,100%,73%,78.7%,93.7%,47.2%,97.9%,110%,45.9%,38.6%,52.7%,67.1%,46.5%,87.8%,94%,76.7%,75.9%,39.4%,
[Cl][Hg][c]1ccc(Cl)s1,51.1%,50.1%,91.3%,87.8%,83.7%,-70% (active),-98.1% (active),97.2%,-54.5% (active),62.5%,-0.908% (active),-69.8% (active),-47.2% (active),-90% (active),25.2%,100%,-3.52% (active),16.4%,-54.5% (active),
O=C1C(=O)c2ccccc2-c2ccccc21,-54.3% (active),-88.3% (active),101%,-70% (active),3.18% (active),-87.7% (active),-58.5% (active),-47.9% (active),-88.2% (active),-100% (active),-37.4% (active),-93.6% (active),-39% (active),-93.2% (active),-88.7% (active),-97.4% (active),-92.7% (active),-95.6% (active),-83.8% (active),
N#CCc1ccccc1,102%,96.3%,105%,97.4%,106%,82.2%,99.4%,101%,101%,113%,98.3%,111%,98.4%,111%,93.4%,104%,96.5%,103%,98.5%,107%
O=C(O)c1cc(Cc2ccc(O)c(C(=O)O)c2)ccc1O (tested in a mixture with another compound),87.6%,88.7%,87%,79.3%,65.9%,-49.4% (active),-49.9% (active),79.9%,78%,83%,68.5%,89.6%,66.8%,39.6%,76.9%,13.3%,79.2%,60.5%,80.5%,
C=NCC#N,97.8% and 97.9%,107% and 99.3%,107% and 118%,93.2% and 93.4%,102% and 120%,97.6%,68.8% and 103%,110% and 104%,99.4% and 103%,109%,91.2% and 107%,95.6% and 111%,100% and 112%,111% and 101%,103% and 102%,98.3% and 124%,88.4% and 99.3%,114% and 103%,94.2%,113% and 111%
COc1cc(/C=C/[N+](=O)[O-])cc(OC)c1OC,45%,,36.1%,16.8%,6.31% (active),58.1%,-54.8% (active),54.2%,-48% (active),9.73% (active),5.19% (active),-30.2% (active),34%,,28.6%,69%,-61.3% (active),-15.8% (active),-6.32% (active),
O=[N+]([O-])/C=C\c1ccc2c(c1)OCO2,87.2%,103%,113%,,84.8%,79.3%,72.2%,81.7%,89.6%,88.7%,78.2%,,101%,74.4%,86.7%,83.3%,94.8%,75%,76.6%,89.8%
